# ChEMBL document CHEMBL1201862, “PubChem BioAssay data set” (2004)
# In all, about 310,000 compounds went through this assay and about 1,900 (0.61%) were called active. Another 8% or so got no clear call; they are omitted. This is one part of a sample in which actives are shown more often than they occur. No cut-off for these calls is given here.
# Assay: qHTS for Stage-Specific Inhibitors of Vaccinia Orthopoxvirus: mCherry Reporter Primary qHTS.
# Assay type: functional
# Conditions: read-out: Potency
row,Compound,AC50
1,C[C@H]1O[C@@H](O[C@H]2[C@@H](O)C[C@H](O[C@H]3[C@@H](O)C[C@H](O[C@H]4CC[C@@]5(C)[C@H](CC[C@@H]6[C@@H]5CC[C@]5(C)[C@@H](C7=CC(=O)OC7)[C@@H](O)C[C@]65O)C4)O[C@@H]3C)O[C@@H]2C)C[C@H](O)[C@@H]1O [GITOXIN],355 µM (active)
2,CN(C)C(=O)CCc1ccc2c3c([nH]c2c1)[C@]1(C)[C@@H](C(=O)N2CCCCC2)C[C@H](CC(=O)NCCN2CCOCC2)C(=O)N1CC3,316 µM (active)
3,Cc1cccc2c1N(CCCCI)C=S2C (stereo not drawn),4.47 µM (active)
